Source: PubChem BioAssay (NCATS)
Records with an inconclusive call do not appear. Activity calls are given as the source filed them. Calls follow the shape of the dose curve; as a rule, active = well fitted curve in either direction with a large enough effect (not every such curve was filed as active); inconclusive = small, poorly fitted or top-dose-only effect, or another doubt; inactive = flat fitted curve, though single readings scatter.
% is scaled to controls: 0 for no effect and ±100 for the full control effect.

Each compound was assayed against Mitogen-activated protein kinase 10 (Mus musculus) (UniProt Q61831) (assay: JNK3 AlphaScreen Assay (AID 530;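 also: kinase came from lysate of stimulated human HepG2 cells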)). Conditions: JNK3 lysate, c-Jun phosphorylation; series mostly up to 57.1 µM; activity change, negative = inhibition: at the top concentration.
Excerpt: NIH Chemical Genomics Center [NCGC]
NIH Molecular Libraries Screening Centers Network [MLSCN]
The c-jun N-terminal kinase (JNK) family are serine/threonine protein kinases that phosphorylate c-jun, a component of the transcription factor […] (AP-1). JNK kinases are members of the mitogen-activated protein kinase family including the extracellular regulated kinases and p38 kinases. Three JNK genes (JNK 1, 2, and 3) have been identified in humans so far. JNK1 and JNK2 have a broad distribution and JNK3 is primarily found in neuronal tissues and cardiac myocytes.
JNK3 has been under consideration as a target for the treatment of neurodegenerative disorders. […] JNK pathway is also involved in pathological process in a mouse model of Parkinson's disease (Xia et al., 2001).
Given these potential tissue distributions and links to neuroprotection, JNK3 inhibitors should provide useful investigational tools to study the role of this kinase in several diseases including, arthritis, stroke, myocardial infarction, ischemic injury and Parkinson's disease.
A homogeneous AlphaScreen is developed to measure the activity of JNK3. AlphaScreen is a two bead-based proximity-dependent chemical energy transfer luminescent assay platform. The phosphorylation of a biotinylated c-jun substrate by JNK3 can be detected with an antibody raised against phosphorylated c-jun. This process brings streptavidin donor beads and Protein-A acceptor beads to within a proximity range of <200 nm, and subsequently lead a chemical luminescent reaction upon exciting donor beads with 680 nm laser excitation light. Inhibition of JNK3 activity by small molecules and subsequent decrease in the antibody binding to biotinylated c-jun could attenuate or abolish this chemical luminescent reaction.
Yang DD, Kuan CY, Whitmarsh AJ, Rincon M, Zheng TS, Davis RJ, Rakic P and Flavell RA (1997) Absence of excitotoxicity-induced apoptosis in the hippocampus of mice lacking the Jnk3 gene. Nature 389:865-870. [PMID: 9349820]
Herdegen T, Claret FX, Kallunki T, Martin-Villalba A, Winter C, Hunter T, and Karin M (1998) Lasting N-terminal phosphorylation of c-Jun and activation of c-Jun N-terminal kinases after neuronal injury. J.Neurosci. 18:5124-5135. [PMID: 9651196]
Xia XG, Harding T, Weller M, Bieneman A, Uney JB and Schulz JB (2001) Gene transfer of the JNK interacting protein-1 protects dopaminergic neurons in the MPTP model of Parkinson's disease. Proc.Natl.Acad.Sci.U.S.A. 98:10433-10438.
NCGC Assay Protocol Summary:
GST-cJun (1-79) (Stratagene, La Jolla CA, #205145) was biotnylated by PerkinElmer (PerkinElmer-BioSignalInc. Montreal, Canada) and was detectable by the streptavidin Donor beads. Anti-(phospho)cJun (Ser73) antibody was from UpState (Charlottesvilles, VA, #06-659). JNK3-containing lysates were generated from HepG2 cells and pre-activated by interleukin1-beta and tumor necrosis factor alpha. All reagents were stored at -20 C before using. Phosphorylated biotinylated-GST-cJun was recognized by Anti-(phospho)cJun (Ser73) antibody and this process brings acceptor and donor beads together. Therefore JNK3 phosphorylation of cJun can be measured by Alpha reading by EnVision (PerkinElmer, Boston, MA).
The composition of kinase buffer was (in mM) 20 tris- HCl (pH 7.6) 10 MgCl2, 1 DTT, and 0.1 Na3VO4 and 0.01% Tween-20. Beads were diluted in detection buffer containing (in mM) 20 tris-HCl (pH 7.7), 20 NaCl and 80 EDTA and 0.3% BSA. The assay was performed at room temperature. All compounds were screened as titrations from 0.6 nM to 46 uM final concentration. The assay was performed in 1536-well format (white solid bottom and untreated) as follows:
Sequence,Parameter,Value,Description
1,Reagent,3 uL,Biotin-GST-cJun, Anti-(phospho)cJun and pre-activated JNK3-containing lysates
2,Compound,23 nL,Final concentration was 0.6nM to 46uM
3,Time,15 minutes,Room Temperature
4,Reagent,1 uL,ATP final concentration 10uM
6,Reagent,0.5 uL,2ng/well bead mixture
[…]
For `CNC(=O)OCC[N+](C)(C)C`, the “activity change, negative = inhibition” value was -13.6% (inactive). In the case of `CCCN(CCC)[C@@H]1CCc2cccc(O)c2C1`, the outcome was “inactive”. For `C[N+](C)(C)CC#CCOC(=O)Nc1cccc(Cl)c1`, the “activity change, negative = inhibition” value was -16.6% (inactive). With `O=CC=O` the “activity change, negative = inhibition” value was -7.18% (inactive). In the case of `NCCc1c[nH]c2ccc(C(N)=O)cc12`, the outcome was “inactive”. In the case of `C[C@@H](Cc1ccccc1)NCCC(c1ccccc1)c1ccccc1`, the “activity change, negative = inhibition” value was 4.21% [at 25.6 µM] (inactive). `O=C(O)c1cc[c]([Hg][Cl])cc1` was tested, and the “activity change, negative = inhibition” value was -12.2% (inactive). With `CP(=O)(O)C1=CCNCC1` the “activity change, negative = inhibition” value was 1.87% (inactive). In the case of `O=[N+]([O-])c1ccc2nc(N3CCNCC3)ccc2c1`, the “activity change, negative = inhibition” value was -4.8% (inactive). `COc1ccc2c(c1OC)C(=O)OC2C1c2cc3c(cc2CCN1C)OCO3` (stereo not given) was tested, and the “activity change, negative = inhibition” value was 4.83% (inactive). In the case of `NCCCP(=O)(O)O`, the “activity change, negative = inhibition” value was 8.95% (inactive). In the case of `CCCN(CCC)CCc1ccc(O)c(O)c1`, the “activity change, negative = inhibition” value was 11.2% (inactive). `C[N+](C)(C)CC#CCN1CCCC1=O` was tested, and the outcome was “inactive”. With `[O]=[Cr](=[O])([OH])[O][Cr](=[O])(=[O])[OH]` the outcome was “inactive”. `CC(C)(C)c1cc(O)ccc1O` was tested, and the outcome was “inactive”. For `C[N+](C)(C)CCOC(=O)CBr`, the “activity change, negative = inhibition” value was -18.9% (inactive). In the case of `CN1CCC(c2c[nH]c3ccc(O)cc23)CC1`, the outcome was “inactive”. For `N#CCCN`, the “activity change, negative = inhibition” value was -5.75% (inactive). `CCOC(=O)c1ccccc1C(=O)OCC` was tested, and the outcome was “inactive”. For `CCCCCCCCOC(=O)c1ccccc1C(=O)OCCCCCCCC`, the “activity change, negative = inhibition” value was -1.1% (inactive). `CCCN1CCc2cc(O)cc3c2[C@H]1Cc1ccc(O)c(O)c1-3` was tested, and the “activity change, negative = inhibition” value was -5.94% (inactive). `CCN(CCCl)Cc1ccccc1Br` was tested, and the “activity change, negative = inhibition” value was 3.55% (inactive). `CN1[C@@H]2CC[C@H]1CC(OC1c3ccccc3CCc3ccccc31)C2` (stereo not given in full) was tested, and the “activity change, negative = inhibition” value was 5.33% [at 25.6 µM] (inactive). With `O=S(=O)(O)c1cc(O)ccc1O` the “activity change, negative = inhibition” value was 6.04% [at 25.6 µM] (inactive). `CCC(=O)O[C@@](Cc1ccccc1)(c1ccccc1)[C@@H](C)CN(C)C` was tested, and the “activity change, negative = inhibition” value was 2.87% [at 25.6 µM] (inactive). `NCCc1ccc(S(=O)(=O)F)cc1` was tested, and the “activity change, negative = inhibition” value was 7.61% (inactive). With `CCCCCl` the “activity change, negative = inhibition” value was 19.7% (inactive). In the case of `CCCN(CCC)CCc1c[nH]c2ccc(C(N)=O)cc12`, the “activity change, negative = inhibition” value was 5.45% (inactive). `O=C(O)C(Cl)(Cl)Cl` was tested, and the outcome was “inactive”. With `Clc1ccccc1Cl` the “activity change, negative = inhibition” value was 3.51% (inactive). For `Cc1cc(C)cc(C(=O)OC2C[C@H]3CC[C@@H](C2)N3C)c1` (stereo not given in full), the “activity change, negative = inhibition” value was 2.75% (inactive). In the case of `O=[N+]([O-])c1ccc(F)c([N+](=O)[O-])c1`, the “activity change, negative = inhibition” value was -0.859% (inactive). In the case of `[Cl-].[Cl-].[Hg+2]`, the “activity change, negative = inhibition” value was -3.35% (inactive). In the case of `O=C1C=CC(=O)C=C1`, the outcome was “inactive”. For `Nc1ccc(CCN2CCN(c3cccc(C(F)(F)F)c3)CC2)cc1`, the “activity change, negative = inhibition” value was 51.8% (inactive). For `C[C@H]1CC[C@@H]2[C@@H](C)[C@H]3[C@H](C[C@H]4[C@@H]5CC=C6CC(O[C@@H]7O[C@H](CO)[C@H](O)[C@H](O[C@@H]8O[C@H](CO)[C@@H](O)[C@H](O)[C@H]8O)[C@H]7O[C@H]7O[C@@H](C)[C@H](O)[C@@H](O)[C@H]7O)CC[C@]6(C)[C@H]5CC[C@]34C)N2C1` (stereo not given in full), the “activity change, negative = inhibition” value was 14.6% (inactive). In the case of `c1ccc2c(N3CCNCC3)cccc2c1`, the “activity change, negative = inhibition” value was -6.7% (inactive). With `CCCN(CCC)C1Cc2cc(OC)c(OC)cc2C1` the “activity change, negative = inhibition” value was 15% (inactive). In the case of `O=[N+]([O-])c1ccccc1`, the “activity change, negative = inhibition” value was 2.22% (inactive). For `Cc1[nH]c2ccc(O)cc2c1CCN`, the “activity change, negative = inhibition” value was 57.4% (inactive).
